# NIH3T3 tox: kills NIH 3T3 cells. Potency, µM (titrated, usually from 96.7 µM), inactives show at the top dose activity change, negative = cytotoxicity, hits mostly inhibitors. actives 4.3% (n = 94,000). AID 1345082. NIH 3T3 viability, CellTiter-Glo ATP luminescence, 48-72 h; further: nearly all actives have a fitted effect of over 55% in size
#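 Viability of NIH 3T3 cells after 48 or 72 hr compound treatment at 37 °C was assessed by CellTiter-Glo, with luminescence imaged following a 10 min room-temperature step.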
# NPR1 antag: human Npr1 receptor antagonism. actives 1.6% (n = 76,000). HEK293 hNpr1 GloSensor cGMP, ANP-stimulated luminescence. AID 1347048. Potency, µM (doses to about 46.3 µM), inactives show top-dose activity change, negative = inhibition, hits mostly inhibitors; calls by dose curve; further: nearly all actives have a fitted effect of over 60% in size
#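 Compound pre-incubated 30 min at room temperature on GloSensor-loaded HEK293 cells stably carrying hNpr1 and the pGS-40F cGMP biosensor. Stimulation uses hNppA at 0.1 nM final; luminescence is taken at baseline and 20 min post-agonist.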
# SNCA viab count: counter-screen for SNCA expression inhibitors: cell viability; HEK-293-SNCA-luc viability, GF-AFC fluorescence, 24 h; actives 0.12% (n = 150,000); Potency, µM (doses to about 57.1 µM), inactives show top-dose activity change, negative = cytotoxicity, hits mostly cytotoxic;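 further: 0% = DMSO-treated cells and -100% = medium-only wells without cells; nearly all actives have a fitted effect of over 30% in size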
#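 HEK-293-SNCA-luc cells (1500/well) plated 24 h, then exposed 24 h to a dilution series; GF-AFC added 30 min at 37C, fluorescence 405/540 nm; normalised to medium-only and DMSO wells, Hill fit.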
# HEK cytotox: HEK 293 cell cytotoxicity; HEK 293 viability, ATP luminescence (CellTiter-Glo), 48-72 h; AID 1345083; Potency, µM (series often up to 115 µM), for the others: at the top dose activity change, negative = cytotoxicity, most hits filed as inhibitors; actives 6.6% (n = 94,000); further: nearly all actives have a fitted effect of over 60% in size
#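 HEK 293 cells at 250 cells/well were exposed to compounds by pintool transfer for 48 or 72 hr at 37 degree Celsius, 5% CO2. Viability was read as ATP-coupled luminescence with CellTiter-Glo after 10 min at room temperature.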
# SNCA expr inhib: SNCA gene expression inhibition; HEK-293 SNCA-luciferase knock-in, luminescence, 24 h; actives 0.17% (n = 140,000); AID 1671194; Potency, µM (series often up to 57.2 µM), inactives show top-dose activity change, negative = inhibition, most hits filed as inhibitors;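 further: plate controls were DMSO cells for no effect and cell-free wells for full effect; nearly all actives have a fitted effect of over 45% in size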
# Luciferase inh: inhibitors of firefly (Photinus pyralis) luciferase. P08659. purified P. pyralis luciferase, luminescence, biochemical. Potency, µM (doses to about 115 µM), usual class: inhibitors. actives 2.5% (n = 76,000); further: nearly all actives have a fitted effect of over 65% in size
# Target sequence (P08659 whole entry, looked up): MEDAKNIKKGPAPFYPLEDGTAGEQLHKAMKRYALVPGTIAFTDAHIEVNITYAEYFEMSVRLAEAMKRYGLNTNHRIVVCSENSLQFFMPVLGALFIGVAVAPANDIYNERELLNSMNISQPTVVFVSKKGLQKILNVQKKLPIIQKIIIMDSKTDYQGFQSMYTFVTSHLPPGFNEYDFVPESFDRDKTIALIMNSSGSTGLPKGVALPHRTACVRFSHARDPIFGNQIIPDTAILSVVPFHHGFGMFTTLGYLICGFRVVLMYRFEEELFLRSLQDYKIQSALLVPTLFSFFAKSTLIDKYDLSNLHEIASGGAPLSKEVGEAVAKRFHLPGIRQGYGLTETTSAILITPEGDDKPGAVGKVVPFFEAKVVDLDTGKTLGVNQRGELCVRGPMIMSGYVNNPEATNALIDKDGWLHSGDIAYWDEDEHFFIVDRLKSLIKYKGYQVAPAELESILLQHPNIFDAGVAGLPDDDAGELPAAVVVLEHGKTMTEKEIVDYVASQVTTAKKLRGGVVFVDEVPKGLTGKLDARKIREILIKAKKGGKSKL
#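 FLuc 10nM, D-luciferin 10uM, ATP 10uM, Mg acetate 10mM, Tris acetate pH 7.5, Tween/BSA; cpd qHTS; enzyme added last; CCD luminescence.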
# Active calls of the source: *; i = inactive; ? = inconclusive; . = not tested or not shown; [ ] = dose if it differs, or a comment. Hits are enriched below; roughly 7.2% of the tested compounds scored in any of these assays. Unless noted, the call rests on the fitted dose curve; in most records, active means well fitted curve in the direction sought with a large enough effect; inconclusive means small, poorly fitted or top-dose-only effect, or another doubt; inactive means no such curve, though single readings can be large; an effect the other way counts as inactive or inconclusive. Unless noted, on the % scale 0 is the no-effect control and ±100 the full control effect; potency means the concentration at half of the fitted maximal effect.
SMILES,NIH3T3 tox,NPR1 antag,SNCA viab count,HEK cytotox,SNCA expr inhib,Luciferase inh
COc1cc2c(cc1OCC1CC1)NC(=O)C21CCN(c2cc(NC3CC3)ncn2)CC1,25µM*,-9%[70.6 µM],-14%[87.6 µM],89µM*,-1%[87.6 µM],i
COc1ccccc1-c1cc([C@H]2CN3CC[C@H]2C[C@@H]3COC(=O)Nc2cccc(C(C)=O)c2)nc(C)n1,?,-11%,0%,89µM*,23%,i
CC[C@H]1CN2CC[C@H]1C[C@@H]2CNC(=O)Nc1ccc(C(C)(C)C)cc1,?,-3%[70.6 µM],1%[87.6 µM],71µM*,-22%[87.6 µM],i
COc1ccc(CNC[C@H]2C[C@@H]3CCN2C[C@@H]3c2cc(-c3cccs3)nn2C)cc1,?,1%[70.6 µM],-16%[87.6 µM],45µM*,-27%[87.6 µM],i
CN1Cc2ccccc2-n2ccnc2C12CCN(C(=O)C1CCC1)CC2,i,6%,-14%,12%,-21%,i
Cc1ccccc1-c1ccc2n(c1=O)C[C@H]1C[C@@H]2CN(C(=O)c2cnccn2)C1,-1%[174 µM],1%[70.6 µM],4%[87.6 µM],89µM*,13%[87.6 µM],i
O=C(Nc1ccc2n(c1=O)C[C@H]1C[C@@H]2CN(C(=O)COc2ccccc2)C1)c1cccs1,?,-6%,0%,?,2%,i
CCN1CCCCC12Cc1ccccc1CN(C(=O)Cc1ccc(OC)cc1)C2 (centres undefined),4%,.,-15%,-24%,2%,.
O=S(=O)(NC[C@H]1C[C@@H]2CCN1C[C@@H]2CN1CCC(Cc2ccccc2)CC1)c1ccc(Cl)cc1,14µM*,-3%,?,7.1µM*,-37%,i
CCC(=O)N1[C@H]2CC[C@@H]1c1cnc(-c3ccc(F)cc3)nc1C2,-24%,?,10%,-22%,5%,i
O=C(c1cnccn1)N1C[C@@H]2C[C@H](C1)c1ccc(-c3cccc(C(F)(F)F)c3)c(=O)n1C2,-5%,6%,0%,-12%,-5%,i
O=C(O)C1=NOC2CN(CC3CCCC3)CC12 (centres undefined),-8%[174 µM],.,-1%[87.6 µM],i,-4%[87.6 µM],.
O=C(NCC1CC1)c1cn(C2CNC2)nn1,-7%,6%,1%,-10%,7%,i
CC(C)(O)C=CC(=O)[C@](C)(O)[C@H]1[C@H](O)C[C@]2(C)[C@@H]3CC=C4[C@@H](C=C(O)C(=O)C4(C)C)[C@]3(C)C(=O)C[C@@]12C,.,.,?,.,14µM*,.
CCN(CC)C[C@H]1CN2CC[C@H]1C[C@@H]2CNS(=O)(=O)c1ccc(Cl)cc1,71µM*,2%[70.6 µM],?,?,-30%[87.6 µM],i
C=C[C@H]1CN2CC[C@H]1C[C@@H]2CNC(=O)Nc1ccc(C(C)(C)C)cc1,35µM*,5%[70.6 µM],-7%[87.6 µM],32µM*,?,i
Cn1nc(-c2ccc(F)cc2)cc1[C@H]1CN2CC[C@H]1C[C@@H]2CNC(=O)c1cccs1,56µM*,-19%[70.6 µM],-19%[87.6 µM],45µM*,?,i
Cc1ccccc1S(=O)(=O)N1[C@H]2CC[C@@H]1c1cnc(-c3ccc(F)cc3)nc1C2,?,?,-4%,28µM*,-29%,i
Cc1nc(-c2ccccc2Br)cc([C@H]2CN3CC[C@H]2C[C@@H]3CNC(=O)NC(C)C)n1,?,-1%,-10%,79µM*,2%,i
CCCNC(=O)OC[C@H]1C[C@@H]2CCN1C[C@@H]2c1cc(-c2cccs2)nc(C)n1,?,0%[70.6 µM],-8%[87.6 µM],112µM*,10%[87.6 µM],i
COc1cc2c(cc1OCC1CC1)NC(=O)C21CCN(c2ccnc(C)n2)CC1,?,-7%[70.6 µM],-16%[87.6 µM],79µM*,-8%[87.6 µM],i
O=C(Nc1ccccc1)Nc1ccc2n(c1=O)C[C@H]1C[C@@H]2CN(C(=O)c2cccs2)C1,?,-1%[70.6 µM],-5%[87.6 µM],?,21%[87.6 µM],5.6µM*
COc1cc2c(cc1OC1CCCC1)NC(=O)C21CCN(c2cc(NC3CC3)ncn2)CC1,?,-13%,0%,?,-7%,i
CSc1cccc(NC(=O)NC[C@H]2C[C@@H]3CCN2C[C@@H]3CN2CCC(Cc3ccccc3)CC2)c1,25µM*,3%,0%,?,-1%,i
CC(C)NC(=O)NC[C@H]1C[C@@H]2CCN1C[C@@H]2CN1CCN(c2ccccc2)CC1,-23%[174 µM],0%[70.6 µM],2%[87.6 µM],-17%[172 µM],9%[87.6 µM],i
SMILES,NIH3T3 tox,NPR1 antag,SNCA viab count,HEK cytotox,SNCA expr inhib,Luciferase inh
Cc1nc(-c2ccccc2Br)cc([C@H]2CN3CC[C@H]2C[C@@H]3CNC(=O)NC2CCCCC2)n1,?,1%,-12%,?,15%,i
O=C(c1ccoc1)N1CCC2(CC1)NCc1ccccc1-n1ccnc12,-8%,0%,6%,-1%,13%,i
CCC(CC)c1cc([C@H]2CN3CC[C@H]2C[C@@H]3CNS(C)(=O)=O)nc(-c2ccncc2)n1,-15%,2%,-1%,-10%,-8%,i
COc1ccc(-c2cc([C@H]3CN4CC[C@H]3C[C@@H]4COC(=O)NC3CCCCC3)nc(C)n2)cc1,-21%,5%,0%,-20%,1%,i
COc1ccc(-c2cc([C@H]3CN4CC[C@H]3C[C@@H]4CNC(=O)Nc3cccc4ccccc34)n(C)n2)cc1OC,?,3%,1%,45µM*,-9%,i
O=C(c1cccs1)N1[C@H]2CC[C@@H]1c1cnc(-c3ccc(F)cc3)nc1C2,?,11µM*,-4%,?,58%,?
C=C[C@H]1CN2CC[C@H]1C[C@@H]2CNC(=O)Nc1cccc(C(F)(F)F)c1,?,-1%[70.6 µM],4%[87.6 µM],100µM*,8%[87.6 µM],i
CC(C)NC(=O)NC[C@H]1C[C@@H]2CCN1C[C@@H]2CN1CCC(Cc2ccccc2)CC1,?,1%[70.6 µM],-11%[87.6 µM],50µM*,-17%[87.6 µM],i
COc1ccc(-c2cc([C@H]3CN4CC[C@H]3C[C@@H]4CNC(=O)c3ccc(C(C)(C)C)cc3)n(C)n2)cc1OC,?,1%,-17%,20µM*,-21%,i
CC(=O)N1C[C@@H]2C[C@H](C1)c1ccc(NC(=O)c3ccc(F)cc3)c(=O)n1C2,-3%[174 µM],0%[70.6 µM],-3%[87.6 µM],4%[172 µM],-2%[87.6 µM],i
O=C(O)C1=NOC2CN(Cc3cccnc3)CC12 (centres undefined),i,.,-4%[87.6 µM],i,13%[87.6 µM],.
Cc1ncc(OC[C@@]2(c3cccc(F)c3)C[C@H]2C(=O)Nc2ccc(F)cn2)c(C)n1,.,.,-5%,.,-2%,.
CN1CCN(C[C@H]2CN3CC[C@H]2C[C@@H]3CNC(=O)Nc2ccccc2)CC1,?,4%[70.6 µM],2%[87.6 µM],4%[172 µM],-5%[87.6 µM],i
COc1cc2c(cc1Oc1ccccc1)NC(=O)C21CCN(C(=O)c2cnccn2)CC1,-9%[138 µM],0%[70.6 µM],-6%[87.6 µM],?,-2%[87.6 µM],i

# Screening data (PubChem)
